# Bioassay records deposited in PubChem by National Center for Advancing Translational Sciences (NCATS).
# Hits are enriched below; roughly 7.3% of the tested compounds scored in any of these assays.
# VP16 counter – counter-screen for ROR gamma inhibitors: Gal4-VP16 reporter; AID 2546; Potency, µM (top dose mostly 53.6 µM), usual class: inhibitors; 310,000 tested, 3.5% active; Drosophila S2 Gal4-VP16 UAS-luciferase, luminescence, 20 h;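 also: Gal4-VP16 expression switched on by copper sulfate through the metallothionein promoter; nearly all actives have a fitted effect of over 50% in size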
# Tau fluor counter – counter-screen for tau fibril formation inhibitors; tau K18 P301L Alexa594 fluorescence, heparin fibrillization; Potency, µM (highest dose often 57.7 µM); 280,000 tested, 0.93% active; AID 1463; also: nearly all actives have a fitted effect of over 55% in size
#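 Human tau K18 P301L (15 uM unlabeled, 0.24 uM Alexa 594-labeled) in 100 mM sodium acetate pH 7 with 20 uM heparin, 6 hr at 37 C. ThT 30 uM added, 1 hr ambient; Alexa 594 FP and total fluorescence read at 555/632 nm.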
# Tau fibril ThT – tau fibrillization inhibition (ThT binding). recombinant tau K18 P301L (four-repeat tau fragment), heparin-induced fibrillization, ThT fluorescence. P10636. 270,000 tested, 2.1% active. AID 1460. Potency, µM (doses to about 57.4 µM), most hits filed as inhibitors; also: nearly all actives have a fitted effect of over 55% in size
# Target sequence (P10636 561-689 P618L limits assumed): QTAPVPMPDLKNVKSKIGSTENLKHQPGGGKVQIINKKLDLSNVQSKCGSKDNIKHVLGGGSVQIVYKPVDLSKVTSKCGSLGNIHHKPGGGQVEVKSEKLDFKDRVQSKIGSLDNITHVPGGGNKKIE
#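 K18 P301L tau (15 uM + 0.24 uM Alexa 594-tagged), heparin 20 uM, NaOAc pH 7, 6 h 37 C; ThT 30 uM, 1 h RT, ex 450/em 510 nm.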
# Tau FP inhib – tau fibrillization inhibition (FP); P10636; K18 P301L tau heparin fibrillization, Alexa594 FP, 6 h; Potency, µM (highest dose often 57.7 µM), hits mostly inhibitors; 280,000 tested, 0.39% active; AID 1468; also: nearly all actives have a fitted effect of over 55% in size
#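 Human K18 P301L fragment (15 uM unlabeled plus 0.24 uM Alexa 594-labeled) in 100 mM sodium acetate pH 7 with compound, aggregation induced by 20 uM heparin for 6 hr at 37 C. ThT (30 uM) added for 1 hr, then Alexa 594 FP read.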
# RORg inh – blocks mouse ROR gamma transcriptional activity; P51450; Drosophila S2 Gal4-RORgamma UAS-luciferase reporter, 20 h; Potency, µM (titrated, usually from 53.6 µM), hits mostly inhibitors; 310,000 tested, 5.4% active; also: nearly all actives have a fitted effect of over 60% in size
# Target sequence (P51450 whole entry, looked up, the tested form may be a part): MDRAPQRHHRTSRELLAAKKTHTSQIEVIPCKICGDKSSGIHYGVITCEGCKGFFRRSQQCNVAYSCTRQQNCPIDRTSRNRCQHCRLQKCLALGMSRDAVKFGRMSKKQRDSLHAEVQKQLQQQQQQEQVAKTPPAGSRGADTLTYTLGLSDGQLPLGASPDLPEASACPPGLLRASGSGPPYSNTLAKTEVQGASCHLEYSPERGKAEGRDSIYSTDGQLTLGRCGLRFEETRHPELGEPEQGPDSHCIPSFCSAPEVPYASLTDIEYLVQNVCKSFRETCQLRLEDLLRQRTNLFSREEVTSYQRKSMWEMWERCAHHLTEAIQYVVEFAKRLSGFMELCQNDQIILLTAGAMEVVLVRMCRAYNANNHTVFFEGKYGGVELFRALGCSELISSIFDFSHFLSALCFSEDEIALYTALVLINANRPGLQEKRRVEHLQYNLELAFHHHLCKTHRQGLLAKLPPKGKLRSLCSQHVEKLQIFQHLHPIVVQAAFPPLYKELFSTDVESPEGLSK
#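 Stable Schneider cell line, Gal4 DNA-binding domain fused to ROR gamma, UAS-luciferase. Cmpd 1 hr RT → CuSO4 700 uM final → 20 hr RT → luciferase reagent 10 min → luminescence.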
# Numbers stand for hits; - = inactive; ? = inconclusive; . = no result given; [ ] = dose if it differs, or a comment. Calls follow the shape of the dose curve; as a rule, active = well fitted curve in the direction sought with a large enough effect; inconclusive = small, poorly fitted or top-dose-only effect, or another doubt; inactive = no such curve, though single readings can be large; an effect the other way counts as inactive or inconclusive.
SMILES,VP16 counter,Tau fluor counter,Tau fibril ThT,Tau FP inhib,RORg inh
C=CCNC(=S)NN=C1CCC(c2ccccc2)CC1 (configuration not stated),20µM,.,.,.,13µM
Cc1cccc(NC(=O)CSc2nc3c(oc4ccccc43)c(=O)n2-c2ccccc2)c1C,.,-,-,-,.
O=C1C(=O)N(Cc2ccncc2)C(c2ccccc2F)/C1=C(\O)c1ccc2c(c1)OCCO2 (configuration not stated),-,.,.,.,-
CCC1=NN2C(=N)/C(=C/c3cc(C)n(Cc4ccccc4)c3C)C(=O)N=C2S1,-,-,?,-,-
CCOC(=O)c1nc(Nc2ccc(C(=O)O)cc2)c2ccccc2n1,-,-,-,-,-
COc1cc2[nH]c(=S)n(Cc3ccco3)c(=O)c2cc1OC,?,-,-,?,11.2µM
COc1cc(NS(=O)(=O)c2ccc3c(c2)CCCN3C(C)=O)cc(OC)c1OC,.,-,-,-,.
Cc1ccc(C(=O)NC(=S)Nc2cccc(NC(=O)c3ccccc3Cl)c2)cc1[N+](=O)[O-],4µM,-,-,-,5.6µM
CCn1c(SCC(=O)N/N=C/c2ccc(C)o2)nnc1-c1ccc(C(C)(C)C)cc1,?,-,-,-,?
Cc1cc(C)n(-c2nc(SCCN(C)C)c3c4c(sc3n2)CCCC4)n1,7.9µM,-,?,-,2.8µM
COc1cc(O)c(C(CC(=O)N2CCCC(C)C2)c2ccc3c(c2)OCO3)c(OC)c1 (configuration not stated),-,-,-,-,3.55µM
COc1ccc(CN(C(=O)c2cccs2)C(C(=O)NC2CCCCC2)c2ccc3ncccc3c2)cc1 (configuration not stated),-,-,-,-,35.5µM
Cc1cccc(C)c1NC1=NC(=S)N(c2ccccc2)C12CCOC(C)(C)C2 (configuration not stated),?,-,-,-,4µM
CC1=NN(C(=O)c2cccc(Cn3nc(C)c([N+](=O)[O-])c3C)c2)C(O)(C(F)(F)F)C1 (configuration not stated),7.1µM,-,-,-,3.2µM
CCn1c(-c2cc(-c3ccc(OC(C)C)cc3)nc3ccccc23)n[nH]c1=S,?,?,?,?,13µM
COC(=O)c1cc2oc3ccccc3c2n1Cc1ccccc1Cl,.,-,-,-,.
O=[N+]([O-])c1ccc(Nc2nc(NCCO)nc(N3CCCC3)n2)cc1,-,?,?,?,-
CSc1ccccc1OCc1cc(C(=O)N2CCc3sccc3C2)no1,-,.,.,.,-
CC(C)C[C@H](NC(=O)c1ccc(NCc2cnc[nH]2)cc1-c1cccc2ccccc12)C(=O)O,-,.,.,.,-
CC(C)CN(C[C@@H](O)[C@H](Cc1ccccc1)NC(=O)O[C@H]1CO[C@H]2OCC[C@H]21)S(=O)(=O)c1ccc(N)cc1,-,.,.,.,-
c1ccc(-c2nc(-c3ccncc3)n[nH]2)nc1,13µM,-,-,-,5µM
CCOc1ccc(-n2c(SCC(=O)N3CCCC3)nc3c([nH]c4ccccc43)c2=O)cc1,.,-,-,-,.
O=C(Nc1ccc(NC(=O)c2ccc(Cl)cc2Cl)cc1)c1cccs1,-,.,.,.,-
Cc1cccc(/C(N)=N/OC(=O)c2ccc(Cl)cc2Cl)c1,20µM,-,?,-,2µM
CC(O)CNCCOc1ccccc1OCc1ccccc1 (configuration not stated),-,-,-,-,-
SMILES,VP16 counter,Tau fluor counter,Tau fibril ThT,Tau FP inhib,RORg inh
COc1ccc(-c2n[nH]c(=S)n2N)c(OC)c1,-,-,-,-,-
Cc1cccc(C(=O)O/N=C(\N)c2ccccn2)c1,10µM,.,.,.,13µM
Cc1cnn(CCC(=O)NNC(=S)Nc2ccc(F)cc2)c1,2.8µM,-,-,-,0.45µM
COc1ccc2c(c1)c1ccc3c(c1n2C)C(=O)C=CC3=O,12.6µM,3.55µM[quencher],5.01µM,15.8µM,22.4µM
COC(=O)c1nn(-c2ccc(OC)cc2)c(=O)cc1Sc1ccc(C)cc1,-,-,-,-,-
COC(CNS(=O)(=O)c1ccc(S(=O)(=O)NC2CC2)cc1)OC,-,.,.,.,-
O=C1c2cccc3cccc(c23)C(=O)N1CCN1CCN(CC(O)COc2ccc3ccccc3c2)CC1 (configuration not stated),11µM,-,?,-,?
CC1CCCCN1S(=O)(=O)c1ccc(C(=O)Nc2nnc(C3=COCCO3)o2)cc1 (configuration not stated),1.26µM,.,.,.,0.891µM
O=C(O)c1cccc(NS(=O)(=O)/C=C/c2ccccc2)c1,-,-,-,-,-
O=C(Nc1nccs1)c1cc(Cl)nc2ccccc12,?,-,-,-,18µM
O=C(N/N=C/c1ccncc1)c1ccc(-n2cccc2)cc1,-,-,?,-,-
Cc1ccc(NCC(=O)c2ccccc2)cc1Cl,-,-,?,-,-
CCCCNC(=S)NNC(=O)c1nn(C)cc1Cl,-,-,-,-,14.1µM
COc1ccc(C(=O)N/C(=C\c2ccccc2)C(=O)NCc2cccnc2)cc1,-,.,.,.,-
CC(C)=CCc1c(O)cc2oc3c(CC=C(C)C)c(O)c(O)c(CC=C(C)C)c3c(=O)c2c1O,?,14µM[quencher],?,-,?
O=C(Oc1ccc(Cl)c2cccnc12)c1cccnc1,1µM,.,.,.,0.89µM
COC(=O)c1cc2sccc2n1CC(=O)Nc1ccc(OC)c(OC)c1,.,-,-,-,.
N/C(=N\OC(=O)c1ccc(Cl)cc1Cl)c1ccc(Cl)cc1,-,-,-,-,-
CC1=C(C(=O)NCc2ccc(C)cc2)C2(CCCCC2)OC1=O,.,-,-,-,.
O=C(NNC(=S)Nc1ccccc1)c1cc(Br)ccc1Cl,-,.,.,.,0.79µM
CCOc1ccc(C2c3c(-c4ccc(C)cc4)n[nH]c3C(=O)N2c2ccc(Cl)cc2)cc1 (configuration not stated),.,-,-,?,.
CCN1C/C(=C/c2cccs2)c2nc3ccccc3c(C(=O)O)c2C1,-,-,?,-,-
CCn1c(C)nc2cc(C(=O)N/N=C/c3ccccc3C)ccc21,?,-,-,-,?
CCOC(=O)C1CCN(c2ncnc3c2cnn3-c2ccc(Cl)cc2)CC1,?,-,?,-,1.4µM
c1coc(CNc2nc3ccccc3s2)c1,-,.,.,.,-
Nc1nsc2ccccc12,?,-,13µM,?,14µM
O=C(NNc1nc2cc3c(cc2s1)OCCO3)c1ccc(F)cc1,?,-,?,-,2.82µM
COc1ccc(-c2nc(CS(=O)(=O)CC(=O)NCCCN3CCN(C)CC3)c(C)o2)cc1,-,.,.,.,-
S=C(Nc1ccc2nccnc2c1)N1CCOCC1,?,-,25.1µM,?,-
